From the supplement of paper PMC12350171
Counter-ions that a name gives are not always drawn. Unmarked numbers belong to inactive results.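 The calls were made as follows: active = AUC significantly below DMSO controls by Student t-fit with adjusted P under 0.01; inactive = not significantly reduced.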

Tested on: Haemophilus parainfluenzae
Assay: growth AUC normalised to DMSO control (fraction of control); higher = less growth inhibition, active = hit call of the paper
Conditions: 20 µM
In short: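 After two anaerobic passages, pathogens were added at a starting OD578 of 0.01 to pre-reduced mGAM plates holding compound at 20 μM with 1% DMSO; hemin and NAD were supplemented for Haemophilus parainfluenzae. Sealed with breathable membranes, plates were read at OD578 hourly for 24 h, in three biological replicates. The trapezoidal rule, applied up to the exponential-to-stationary transition, gave the growth-curve AUC, which was normalised to DMSO controls on the same plate.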

Structure (SMILES) | growth AUC normalised to DMSO control
CN(C)CCC(c1ccc(Cl)cc1)c1ccccn1 (centres undefined) [Chlorpheniramine maleate] | 0.995
Nc1nc2c(ncn2COC(CO)CO)c(=O)[nH]1 [Ganciclovir] | 0.989
Clc1ccc(CO/N=C(\Cn2ccnc2)c2ccc(Cl)cc2Cl)c(Cl)c1 [Oxiconazole nitrate] | 1.01
C[N+](C)(CCOc1ccccc1)Cc1ccccc1.O=C([O-])c1cc2ccccc2cc1O [Bephenium hydroxynaphthoate] | 1.04
O=C(O)[C@H]1/C(=C/CO)O[C@@H]2CC(=O)N21 [Clavulanate potassium salt] | 1.06
N[C@@H](Cc1cc(I)c(Oc2ccc(O)c(I)c2)c(I)c1)C(=O)O [Liothyronine] | 0.943
Nc1cc(-c2ccncc2)c[nH]c1=O [Amrinone] | 1.09
CC(=O)[C@H]1CC[C@H]2[C@@H]3C[C@H](C)C4=CC(=O)CC[C@]4(C)[C@H]3[C@@H](O)C[C@]12C [Medrysone] | 0.955
O=C(O)Cc1cc(I)c(Oc2ccc(O)c(I)c2)c(I)c1 [Tiratricol] | 0.896
CCOc1ccccc1OCC1CNCCO1 (centres undefined) [Viloxazine hydrochloride] | 0.967
CCN(CC)C(=O)N1CCN(C)CC1 [Diethylcarbamazine citrate] | 0.978
Nc1ccc(S(=O)(=O)Nc2ccccn2)cc1 [Sulfapyridine] | 0.976
CC1Cc2ccccc2N1NC(=O)c1ccc(Cl)c(S(N)(=O)=O)c1 (centres undefined) [Indapamide] | 1.03
COc1ccc2cc(CCC(C)=O)ccc2c1 [Nabumetone] | 0.997
COc1cc(C)nc(-n2nc(C)cc2OC)n1 [Epirizole] | 0.999
C[C@]12C=CC(=O)C=C1CC[C@@H]1[C@@H]2C(=O)C[C@@]2(C)[C@H]1CC[C@]2(O)C(=O)CO [Prednisone] | 1.01
CC(C)(C)NC[C@H](O)COc1ccccc1C1CCCC1 [Penbutolol sulfate] | 1.02

Structure (SMILES) | growth AUC normalised to DMSO control
Cc1cc(C2CCCCC2)n(O)c(=O)c1 [Ciclopirox ethanolamine] | 0.905
CCN1CCC[C@H]1CNC(=O)c1c(OC)ccc(Br)c1OC [Remoxipride hydrochloride] | 1.04
NCc1ccccc1CC(=O)N[C@@H]1C(=O)N2C(C(=O)O)=C(CSc3nnnn3CC(=O)O)CS[C@H]12 [Ceforanide] | 0.0189 (active)
CCn1cc(C(=O)O)c(=O)c2cc(F)c(N3CCNC(C)C3)c(F)c21 (centres undefined) [Lomefloxacin hydrochloride] | 0.04 (active)
O=C1C(CC[S+]([O-])c2ccccc2)C(=O)N(c2ccccc2)N1c1ccccc1 (centres undefined) [Sulfinpyrazone] | 1.02
O=C(O)c1cc(=O)c2c(OCC(O)COc3cccc4oc(C(=O)O)cc(=O)c34)cccc2o1 [Cromolyn disodium salt] | 1.01
CCN1CCCC(OC(=O)C(c2ccccc2)c2ccccc2)C1 (centres undefined) [Piperidolate hydrochloride] | 1.05
CCCCNc1c(C(=O)OCC)c(C)nc2c1cnn2CC [Tracazolate hydrochloride] | 1.04
NC12CC3CC(CC(C3)C1)C2 [Adamantamine fumarate] | 1.05
O=C1NCCN1c1ncc([N+](=O)[O-])s1 [Niridazole] | 0.392 (active)
Cn1ccnc1S [Methimazole] | 1.02
CCOC(=O)[C@H](CCc1ccccc1)N[C@H]1CCc2ccccc2N(CC(=O)O)C1=O [Benazepril hydrochloride] | 0.995
O=c1[nH]c(=O)n([C@H]2C[C@H](O)[C@@H](CO)O2)cc1F [Floxuridine] | 0.0967 (active)
CNC(=O)c1c(I)c(C(=O)NCC(=O)Nc2c(I)c(C(=O)O)c(I)c(C(=O)NCCO)c2I)c(I)c(N(C)C(C)=O)c1I [Ioxaglic acid] | 0.921
CN1CCN(c2c(F)cc3c(=O)c(C(=O)O)cn4c3c2SCC4)CC1 [Rufloxacin] | 0.0692 (active)
CC(C)(C(=O)O)c1ccc(C(O)CCCN2CCC(C(O)(c3ccccc3)c3ccccc3)CC2)cc1 (centres undefined) [Fexofenadine hydrochloride] | 1.01
Cc1cc(C)nc(NS(=O)(=O)c2ccc(N)cc2)n1 [Sulfamethazine sodium salt] | 0.999
